# Screening data (PubChem BioAssay)
# CYP2C19 inh: inhibitors of human CYP2C19 | P33261 | inhibition, % at 5 µM | actives 21% (n = 96,000) | CYP2C19 Supersomes, luciferin-H EGE luminescence, 30 min;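 active means CYP2C19 inhibition above a set limit at 5 µM in the primary screen, cut at about 50% in these data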
# PLAP act: human PLAP activation. P05187. purified PLAP enzyme, luminescent substrate read-out; stronger effect = higher value. activation fold at 20 µM. actives 1.2% (n = 96,000); in the data active means activation fold above about 2
# CYP2C19 activ: cytochrome P450 2C19 (human) activation | P33261 | recombinant CYP2C19, luciferin-H EGE luminescence; stronger effect = higher value; 0 = fully inhibited enzyme, 1 = untreated enzyme | activation factor at 5 µM | 96,000 tested, under 10 active;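 active means activation factor of at least 2 at 5 µM in the primary screen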
# CYP2C9 act: activators of human CYP2C9 | P11712 | recombinant CYP2C9, luciferin-H conversion, luminescence; stronger effect = higher value; factor 1 = untreated enzyme, 0 = blocked | activation factor at 5 µM | actives 1.4% (n = 96,000) | AID 1024;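 active means activation factor of 2 or more for CYP2C9 at a 5 µM dose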
# CYP2C9 inhib: blocks human cytochrome P450 2C9. P11712. CYP2C9 Supersomes, luciferin-H conversion, luminescence. inhibition, % at 5 µM. actives 20% (n = 96,000);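 active means blocking of liver enzyme CYP2C9 beyond about 50% at 5 µM, limit read from the data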
# Numbers stand for hits; n = inactive. Sampled rows, rich in hits. Any-hit rate of the full collection: about 31%.
SMILES,CYP2C19 inh,PLAP act,CYP2C19 activ,CYP2C9 act,CYP2C9 inhib
C=CCOc1c(Br)cc(CNc2ccc(NC(=O)CCC)cc2)cc1OCC,54,n,n,n,71
CCOc1cc(S(=O)(=O)N2CCCC2)ccc1Cl,51,n,n,n,n
O=C(c1cc(-c2ccc(Cl)c(Cl)c2)on1)N1CCN(c2ccccc2)CC1,n,n,n,n,n
C/C(=N\OCC(=O)N/N=C/c1ccccc1O)c1cccs1,n,n,n,n,n
Nc1cccnc1Sc1cc(Cl)c(Cl)cc1Cl,n,n,n,n,n
Cc1c(NS(C)(=O)=O)c(=O)n(-c2ccccc2)n1C,n,n,n,n,n
CCOC(=O)C1CCN(Cc2ccc(F)c(Br)c2)CC1,63.0,n,n,n,n
CCOC(=O)N1CCN(C(=O)CCSc2ccccc2)CC1,71.3,n,n,n,n
CC(=O)N1CCc2cc(S(=O)(=O)NCCC(=O)NC3CCN(Cc4ccccc4)CC3)ccc21,n,n,n,n,n
CS(=O)(=O)N1CCN(C2Cc3ccccc3C2)CC1,57,n,n,n,n
CC(=O)NS(=O)(=O)c1cccnc1Nc1ccc(Cl)c(Cl)c1,n,n,n,n,71
COc1ccc(Cl)cc1S(=O)(=O)n1ccnc1C(C)C,74,n,n,n,n
CCCCNC(=O)CCCn1c(=O)[nH]c2ccc(Br)cc2c1=O,n,n,n,n,n
COc1ccc2[nH]cc(C(=O)CN(C)CCc3ccc(OC)c(OC)c3)c2c1,85,n,n,n,91
O=C(c1ccccc1)n1c(=S)nc2ccccn21,79,n,n,n,n
O=C(CSCCO)Nc1ccc(C2CCCCC2)cc1,n,n,n,n,n
COc1cc(OC)c(C2=NOC(C(=O)NCc3ccc4c(c3)OCO4)C2)cc1Cl (stereo unspecified),93,n,n,n,n
CCc1cccc2c(C#N)cn(CC(=O)NCCOC)c12,n,n,n,n,n
Cc1cccc(Nc2nc(-c3c(C)nc4ccccn34)cs2)c1,n,n,n,n,61
CCn1c2ccccc2c2cc(C3N=C(N)Nc4nc5ccccc5n43)ccc21 (stereo unspecified),n,n,n,n,n
C=CCOc1nc2c(c(=O)n(C)c(=O)n2C)n1Cc1c(Cl)cccc1Cl,62,n,n,n,n
C=CCOc1c(Cl)cc(CNc2ccc(C)c(Cl)c2)cc1OC,n,n,n,n,57
Cc1ccc(-c2nnc(CSc3nnc4c5c(C)c(C)sc5nc(C(C)C)n34)o2)cc1,n,n,n,n,n
COc1ccc(/C(=N\O)c2ncc(C(F)(F)F)cc2Cl)cc1,79,n,n,n,n
COC(=O)c1ccc(CSc2nnc(N)s2)cc1,73.8,n,n,n,n
SMILES,CYP2C19 inh,PLAP act,CYP2C19 activ,CYP2C9 act,CYP2C9 inhib
Cc1sc(Nc2ccc([N+](=O)[O-])cc2)nc1-c1c(C)n(C)n(-c2ccccc2)c1=O,n,n,n,n,n
COCCNC(=O)c1ccccc1NC(=O)C1COc2ccccc2O1 (stereo unspecified),n,n,n,n,n
COc1cccc2cc(C(=O)C3=C(O)C(=O)N(CCN4CCOCC4)C3c3cccs3)oc12 (stereo unspecified),n,n,n,n,n
Cc1ccc(C(=O)COC(=O)C2C3C=CC(C3)C2C(=O)OCC(=O)c2ccc(C)c(C)c2)cc1C (stereo unspecified),n,n,n,n,50.9
C/C(CC(=O)Nc1cc(C)ccn1)=N\NC(=O)COc1cccc(C)c1,n,n,n,n,n
Cc1ccc(/C=C/S(=O)(=O)N2CCC(C(=O)O)CC2)cc1,n,n,n,n,n
Cc1nnc(SCc2nc(N)nc(Nc3ccccc3)n2)s1,n,n,n,n,n
CCN(CC)S(=O)(=O)c1cccc(C(=O)Nc2cccnc2)c1,n,n,n,n,n
COc1ccc(OC)c(S(=O)(=O)N(C)CC(=O)N2CCc3ccccc3C2)c1,68,n,n,n,80
CN1CCCN(C2C3CC4CC(C3)CC2C4)CC1 (stereo unspecified),n,n,n,n,n
CC(C)(C)NS(=O)(=O)c1ccc2nc(NC(=O)Cc3cccs3)sc2c1,50,n,n,n,88
